We go through 20 compounds from PubChem BioAssay (NCI).

About 79,000 compounds went through this panel and 15% of them were active in at least one assay; those are over-represented in the sample as a whole. Values without a mark were called inactive. Calls of active or inactive are those of the source. No stated cut-off is given here; in the data, active means growth inhibition above about 70%; inactive means the rest.

A short description of this assay: NCI Yeast Anticancer Drug Screen. Data for the bub3 strain (AID 167). The conditions noted are these: S. cerevisiae bub3 mutant strain, stronger effect = higher value. On the procedure: Growth inhibition of yeast strains with defined genetic alterations is measured as a screen for potential anti-cancer activity. Selected strains with alterations in DNA damage repair or cell cycle control were exposed to compounds and growth inhibition was measured relative to vehicle treated controls. The strain used in this assay is bub3

Setting [1] is: at 5.0 µM (retest, dose inferred, filed as 0.5).
Where [2] appears, read: at 50.0 µM (retest, dose inferred, filed as 5.0).

For the compound `O=C(O)C(O)(c1ccc(-c2ccccc2)cc1)c1ccc(-c2ccccc2)cc1`, the growth inhibition reads like this: under setting [1], -12%; under setting [2], 93% (active); (at 50.0 µM) 96.9% (active).

In the case of `COC1OC(OC)[CH]([Hg][Cl])C1OC` (configuration not stated), the growth inhibition was 100% (active) under setting [1], 99% (active) under setting [2] and 99.2% (active) (at 50.0 µM).

With `COc1cc2c(c3c[n+](C)c4c5cc6c(cc5ccc4c13)OCO6)OCO2`, the growth inhibition was 98% (active) under setting [1], 97% (active) under setting [2] and 93.1% (active) (at 50.0 µM).

With `C(=P(c1ccccc1)(c1ccccc1)c1ccccc1)[P+](c1ccccc1)(c1ccccc1)c1ccccc1.[Cl][Fe]([Cl])([Cl])[Br]`, the growth inhibition was 98% (active) under setting [1], 99% (active) under setting [2] and 99.5% (active) (at 50.0 µM).

With `Oc1c(Cl)cc(Cl)cc1Cl.[Cu+2]`, the growth inhibition under setting [1] is -10%, the growth inhibition under setting [2] was 97% (active) and the growth inhibition (at 50.0 µM) was 99.5% (active).

Regarding `CN(C=O)NC(=O)N(CCCl)N=O`, the growth inhibition runs as follows: under setting [1], 12%; under setting [2], 4%; (at 50.0 µM) -9.1%.

As for `O=C(O)c1cc(Cc2ccc(O)c(C(=O)O)c2)ccc1O` (tested in a mixture with another compound), the growth inhibition is 33% under setting [1], 36% under setting [2] and 72.7% (active) (at 50.0 µM).

On to `O=C(O)CN1CCN(CC(=O)O)CC(=O)[O][Hg][O]C(=O)C1`, for which the growth inhibition reads like this: under setting [1], 100% (active); under setting [2], 100% (active); (at 50.0 µM) 99.3% (active).

As for `CC(C)c1cc([N+](=O)[O-])cc([N+](=O)[O-])c1O`, the growth inhibition was -4% under setting [1], 85% (active) under setting [2] and 55.5% (at 50.0 µM).

With `OC1C2[C@@H](O)CCCN2C[C@@H](O)[C@H]1O` (some centres not stated), the growth inhibition under setting [1] was 6%, the growth inhibition under setting [2] was 8% and the growth inhibition (at 50.0 µM) is 4.95%.

Consider `N#CC(C#N)=Cc1c(O)ccc2ccccc12`, for which the growth inhibition was 10% under setting [1], 62% under setting [2] and 68% (at 50.0 µM).

`CN1CCc2c([nH]c3ccccc23)C1`: for the setting “at 50.0 µM”, the growth inhibition was 1.2%.

In the case of `O=C(O)CC(S)C(=O)O` (configuration not stated), the growth inhibition (at 50.0 µM) is -9.85%.

Regarding `CC(C)C1CN1CC(O)Cn1ccnc1[N+](=O)[O-]` (configuration not stated), the growth inhibition (at 50.0 µM) was 7.35%.

For `COc1ccc2c(c1)CC(CN1CCC3(CC1)C(=O)NCN3c1ccccc1)O2` (configuration not stated), for the setting “at 50.0 µM”, the growth inhibition is 55.5%.

`CC12CC3CC(C1)CC(N=[N+]=[N-])(C3)C2`: where the note is “at 50.0 µM”, the growth inhibition is -0.95%.

As to `C=CCN(CC=C)C(Cc1ccccc1)c1ccccc1` (configuration not stated), the growth inhibition (at 50.0 µM) was 11.3%.

As to `O=C([O-])CC(=O)[O-].O=C([O-])CC(=O)[O-].[K+].[Pd+2]`, the growth inhibition (at 50.0 µM) was 11.5%.

In the case of `[Br][Co][Br].[NH-]CC[NH-].[NH-]CC[NH-]`, for the setting “at 50.0 µM”, the growth inhibition is 22.9%.

Consider `CN(C)C(=S)Oc1c(Cl)cc(S(=O)(=O)F)cc1Cl`, for which, under “at 50.0 µM”, the growth inhibition was -6.5%.
